# Source: PubChem BioAssay AID651551 (Sanford-Burnham Center for Chemical Genomics, 2012)
# Target: PEG-3 (UniProt Q6IN02)
# Assay: GAPDH versus PEG-3 reporter suppression – cell-based, luminescence, counter-screen for PEG-3 promoter inhibitor project, SAR follow-up (AID 651551)
# Details: HeLa PEG-Prom / GAPDH luciferase reporter, 6 or 24 h, run 2, 24 h; at 99 µM (top of the series)
row,Structure (SMILES),inhibition % (higher = more inhibition) [%]
1,COc1ccc(-n2nc(C(=O)NCC(=O)Nc3cccc(OC)c3)c3ccccc3c2=O)cc1,21.2
2,Cc1ccc(Cl)cc1Nc1nc(-c2sc(NC(=O)c3ccco3)nc2C)cs1,1.6
3,Cc1cc(NC(=O)c2ccccc2)n(-c2nc3ccccc3n2C)n1,12.8
4,O=C(Nc1nc(-c2ccccc2)cs1)c1nn(-c2ccccc2)c(=O)c2ccccc12,21.2
5,Cc1nc(NC(=O)c2ccccc2)sc1-c1csc(Nc2ccccc2Cl)n1,-54.5
6,COCCCNC(=O)c1ccc(Cn2c(=O)c3ccccc3n(Cc3ccccc3C#N)c2=O)cc1,54.9
7,CCCn1nc(C(=O)Nc2nc(-c3ccccn3)cs2)c2ccccc2c1=O,44.6
8,CCn1nc(C(=O)Nc2nc(-c3ccccn3)cs2)c2ccccc2c1=O,53.3
9,COc1ccccc1Nc1nc(-c2sc(NC(=O)c3ccco3)nc2C)cs1,10
10,Cc1nc(NC(=O)c2ccccc2)sc1-c1csc(Nc2cccc(Cl)c2C)n1,-15.2
11,Cc1cc(NC(=O)c2cccc(C)c2C)n(-c2nc3ccccc3[nH]2)n1,24
12,COc1ccc(-n2nc(C(=O)NCC(=O)Nc3cc(OC)c(OC)c(OC)c3)c3ccccc3c2=O)cc1OC,40.8
13,Cc1cc(NC(=O)c2ccccc2C(F)(F)F)n(-c2nc3ccccc3[nH]2)n1,91.9
14,Cc1nc(NC(=O)c2ccccc2)sc1-c1csc(Nc2ccccc2)n1,63.3
15,Cc1cc(NC(=O)c2ccccc2C)n(-c2nc3ccccc3[nH]2)n1,11.5
16,CCn1cc(C(=O)NCc2ccco2)c(=O)c2cc(S(=O)(=O)N3CCCC3)ccc21,24
17,COc1ccc(Cl)cc1Nc1nc(-c2sc(NC(=O)c3ccccc3)nc2C)cs1,76.3
18,O=C(Nc1nc2ccccc2s1)c1nn(-c2ccccc2)c(=O)c2ccccc12,-4.01
19,O=C(Nc1nccs1)c1nn(-c2ccccc2)c(=O)c2ccccc12,49.2
20,CCCn1nc(C(=O)Nc2nc3ccccc3s2)c2ccccc2c1=O,18.4
21,Cc1cc(NC(=O)c2ccccc2)n(-c2nc3ccccc3[nH]2)n1,-13.6
22,COc1ccc(-n2nc(C(=O)NCC(=O)Nc3ccc(OC)c(OC)c3)c3ccccc3c2=O)cc1,35.2
23,CCCn1nc(C(=O)Nc2nc(-c3ccncc3)cs2)c2ccccc2c1=O,40.8
